Our source for the outcome values is PubChem BioAssay (NCATS).

Results filed as inconclusive are left out. Activity calls are given as the source filed them. Calls follow the shape of the full dose curve.

Chain of Retinoic acid receptor RXR-alpha (Homo sapiens) (P19793 whole entry, looked up): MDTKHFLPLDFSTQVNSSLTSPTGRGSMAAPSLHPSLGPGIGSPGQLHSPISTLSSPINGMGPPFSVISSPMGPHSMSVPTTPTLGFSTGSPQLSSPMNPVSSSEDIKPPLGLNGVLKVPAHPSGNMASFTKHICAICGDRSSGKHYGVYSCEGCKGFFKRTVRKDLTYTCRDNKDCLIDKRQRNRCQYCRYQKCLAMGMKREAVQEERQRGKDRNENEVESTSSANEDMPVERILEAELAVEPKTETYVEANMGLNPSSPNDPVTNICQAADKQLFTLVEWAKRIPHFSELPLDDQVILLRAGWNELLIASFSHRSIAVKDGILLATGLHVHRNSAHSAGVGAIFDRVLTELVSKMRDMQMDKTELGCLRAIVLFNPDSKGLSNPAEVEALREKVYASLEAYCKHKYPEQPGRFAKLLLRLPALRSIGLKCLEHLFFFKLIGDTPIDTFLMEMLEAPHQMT

The target in this assay is Retinoic acid receptor RXR-alpha (Homo sapiens) (UniProt P19793). Description: qHTS assay for small molecule agonists of retinoid X receptor alpha signaling (AID 588544). The settings on record: HEK293T RXRa-UAS-bla, beta-lactamase reporter, 18 h; series mostly up to 76.7 µM. An excerpt:
NIH Chemical Genomics Center [NCGC] U.S. Environmental Protection Agency [EPA] National Institutes of Environmental Health Sciences [NIEHS] National Toxicology Program [NTP] NCGC Assay Overview The Retinoid X receptor (RXR), a nuclear hormone receptor is expressed in liver, spleen, placenta, epidermis, central nervous system. These receptors are able to form homo and heterodimers with other nuclear receptors and due to this heterodimerizing ability, RXR functions as master regulators producing diverse physiological effects. Three subtypes of RXR exist; alpha, beta and gamma. Retinoid X receptor alpha (RXR-alpha) has potential roles in metabolic signaling pathways, skin alopecia, dermal cysts, cardiac development, insulin sensitization etc. Therefore screening environmental chemicals on RXR-alpha signaling can be used for the studies focused on such therapeutic applications.
NCGC Assay Protocol Summary Using a beta-lactamase reporter-gene under control of Retinoid X receptor--alpha (RXR-alpha) response element, a cell-based assay [GeneBLAzer (RXR-alpha -UAS-bla assay developed by Invitrogen] was used to measure RXR-alpha ligands signaling. GeneBLAzer RXR-alpha -UAS-bla HEK293T cells were used with assay medium containing 2% charcoal-stripped FBS. The assay was performed in clear bottom black Greiner 1536-well plates. 9-cis-retinoic acid was used in the screen as the positive control. Library compounds were measured for their ability to stimulate the reporter gene activity. Compounds were screened in a titration series in 1536-well format. The fluorescence intensity (405 nm excitation, 460/530 nm emission) was measured using an EnVision plate reader. Data was normalized relative to 9-cis-retinoic acid control (500 nM, 100%), and DMSO only wells (basal, 0%). Concentration-response titration points for each compound were fitted to the Hill equation yielding concentrations of half-maximal stimulation (EC50) and maximal response (efficacy) values. qHTS protocol for RXR-alpha beta-lactamase assay in agonist mode [Step] [Parameter] [Value] [Description] 1. Reagent; 6 uL; 2500 cells/well 2. Incubation; 37 C for 4 hrs 3. Compounds; 23 nL; 0.59 nM to 92 uM 4. Controls (9-cis-retinoic acid); 23 nL, - One column with dose response, start 38 uM, 1:3 dilutions in duplicates - Final concentrations of 500 nM and 50 nM in two columns 5. Incubation; 37 C for 18 hrs 6. Detection reagent; 1 uL of CCF4-dye 7. Incubation; RT for 2 hrs 8. Detection; Fluorescence; Envision plate reader
(In general: Quantitative high-throughput screening tests each substance at several concentrations.)
As for `CC1=CCC2CC1C2(C)C` (stereo not given), the outcome was inactive. Then `c1ccc2ccccc2c1`, with “inactive”; and `NCCN`, with “inactive”; and `OB(O)O`, with “inactive”. Then `CC1=CC(=O)NS(=O)(=O)O1`, with “inactive”; and `NCCO/C=C/[C@H](N)C(=O)O`, with “inactive”; and `CO[C@@H]1[C@H](OC(=O)/C=C/C=C/C=C/C=C/C(=O)O)CC[C@]2(CO2)[C@H]1[C@@]1(C)O[C@@H]1CC=C(C)C`, with “inactive”. For `Cc1ncc[nH]1`, the compound was classed as inactive.

Consider `OC[C@H]1O[C@@](CO)(O[C@H]2O[C@H](CO)[C@@H](O)[C@H](O)[C@H]2O)[C@@H](O)[C@@H]1O`, for which the result was inactive. Then `CC(C)(C)CC(C)(C)c1ccc(OCCO)cc1`, with “inactive”; and `CO`, with “inactive”; and `C[C@H](CCC(=O)O)[C@H]1CC[C@H]2[C@@H]3[C@H](O)C[C@@H]4C[C@H](O)CC[C@]4(C)[C@H]3C[C@H](O)[C@]12C`, with “inactive”. The value for `ClC(Cl)Cl` was “inactive”.

In the case of `Cc1ccc(S(=O)(=O)O)cc1C`, the compound was called inactive.

For `CN(CCO)CC(O)Cn1cnc2c1c(=O)n(C)c(=O)n2C` (stereo not given) (tested in a mixture with another compound), the compound was called inactive. Then `OCC(O)CO`, with “inactive”; and `OC[C@H]1O[C@@H]2O[C@H]3[C@H](O)[C@@H](O)[C@@H](O[C@H]4[C@H](O)[C@@H](O)[C@@H](O[C@H]5[C@H](O)[C@@H](O)[C@@H](O[C@H]6[C@H](O)[C@@H](O)[C@@H](O[C@H]7[C@H](O)[C@@H](O)[C@@H](O[C@H]1[C@H](O)[C@H]2O)O[C@@H]7CO)O[C@@H]6CO)O[C@@H]5CO)O[C@@H]4CO)O[C@@H]3CO`, with “inactive”; and `Nc1nccs1`, with “inactive”. The value for `NC(N)=O` was “inactive”; that for `COC(=O)c1ccccc1O` was “inactive”. As for `Nc1ncnc2c1ncn2[C@H]1CC[C@@H](CO)O1`, the compound was classed as inactive.

`OCCOCCOCCO`: the call was inactive. Consider `O=P(O)(O)O`, for which the result was inactive.

For the compound `OCl`, the compound was classed as inactive. Then `Nc1ccc(N=Nc2ccccc2)c(N)n1`, with “inactive”; and `C=CC(C)(O)CC/C=C(\C)CCC=C(C)C` (stereo not given), with “inactive”; and `Cc1ccc(S(=O)(=O)NCl)cc1`, with “inactive”. Then `C[Si](C)(C)O[Si](C)(C)C`, with “inactive”; and `CC(C)O`, with “inactive”. `CCCCC`: the result was inactive. Regarding `Oc1cccc(O)c1O`, the compound was classed as inactive.

In the case of `N[C@@H](Cc1cc(I)c(Oc2ccc(O)c(I)c2)c(I)c1)C(=O)O`, the compound was called inactive.

For the compound `C/C=C/C=C/C(=O)O`, the result was inactive. The value for `C=C(C)C1CC=C(C)CC1` (stereo not given) was “inactive”. Then `[O-][N+](=Nc1ccccc1)c1ccccc1`, with “inactive”; and `CCCCCCCCCCCCCCCCCC(=O)OC[C@@H](O)[C@H]1OC[C@H](O)[C@H]1O`, with “inactive”. Regarding `CO/N=C(/C(=O)N[C@@H]1C(=O)N2C(C(=O)O)=C(COC(N)=O)CS[C@H]12)c1ccco1`, the call was inactive. For the compound `CCCCC(CC)COS(=O)(=O)O` (stereo not given), the compound was classed as inactive.

In the case of `O.O.O.O.O.O.O.O=S(=O)([O-])[O-].[Co+2]`, the outcome was inactive. Turning to `CC(C)[C@@H]1CC[C@@H](C)C[C@H]1O`, the outcome was inactive.
